Assay: qHTS profiling of the MIPE4 collection as inhibitors of Plasmodium falciparum (DD2) proliferation (AID 743345)
Conditions: P. falciparum Dd2 in erythrocytes, SYBR Green DNA, 72 h; at 28.5 µM (top of the series) unless noted
Source text: Plasmodium falciparum is a virulent malarial parasite that kills 1-2 million people worldwide each year. Transmitted by mosquitoes, the sporozoite form of the parasite enters the blood stream to infect hepatocytes, where they become merozoites that infect red blood cells (erythrocytes). Within erythrocytes, merozoites begin a […] cycle of growth and division, after which the parasite is released to infect new red blood cells. Gametocytes, which form within erythrocytes as well, circulate in the bloodstream and are ingested by the mosquito, thereby completing the life cycle. To profile malarial isolates for differential chemical responses and to identify inhibitors of malarial growth, an assay that measures P. falciparum growth and replication within erythrocytes was employed. This assay uses a DNA binding fluorescent dye (SYBR Green) to detect parasite DNA following cell lysis. Because mature erythrocytes lack DNA, only Plasmodium-derived DNA is detected.
The SYBR Green viability assay was adapted from a method described previously (Plouffe et al., 2008). For screening 3 ul culture medium was dispensed into 1536 well black clear bottom plates (Aurora Biotechnologies) using a Multidrop Combi (Thermo Fisher Scientific Inc.), 23 nL compounds in DMSO were added by a pin tool (Kalypsys), and 5 ul of erythrocytes infected with P. falciparum (0.3% parasitemia, 2.5% hematocrit final concentration) were added. The plates were incubated at 37 C in a humidified incubator in 5% CO2 for 72 h, and 2 ul lysis buffer (20 mM Tris HCl, 10 mM EDTA, 0.16% saponin, 1.6% triton X, 10X SYBR Green I supplied as 10,000X […] by Invitrogen) was added to each well. The plates were mixed for 25 sec with gentle shaking and incubated overnight at room temperature in the dark. The following morning, fluorescence intensity at 485(14) nm excitation and 535(25) nm emission wavelengths was measured on an EnVision (Perkin Elmer) plate reader. Plate reads were normalized relative to the control inhibitor (0.29 uM artemisinin) and vehicle (DMSO) wells present on each plate and then corrected by an algorithm using vehicle-only control plates at the beginning and end of the compound plate stack.

Q: With CN(C)CC[C@H](CSc1ccccc1)Nc1ccc(S(=O)(=O)NC(=O)c2ccc(N3CCN(Cc4ccccc4-c4ccc(Cl)cc4)CC3)cc2)cc1[N+](=O)[O-] as the compound, how does the parasite growth remaining, % of DMSO control (lower = more inhibition) read?
A: The parasite growth remaining, % of DMSO control (lower = more inhibition) was 61.7%.

Q: For C=CC[N+]1([C@H]2C[C@H]3[C@@H]4CC[C@H]5C[C@H](O)[C@@H](N6CCOCC6)C[C@]5(C)[C@@H]4CC[C@]3(C)[C@H]2OC(C)=O)CCCC1, which parasite growth remaining, % of DMSO control (lower = more inhibition) is on record?
A: The parasite growth remaining, % of DMSO control (lower = more inhibition) was 41%.

Q: Which parasite growth remaining, % of DMSO control (lower = more inhibition) does the source give for O=C1NC(=O)C(c2cnc3ccccn23)=C1c1cn2c3c(cccc13)CN(C(=O)N1CCOCC1)CC2 here?
A: Its parasite growth remaining, % of DMSO control (lower = more inhibition) is 88%.

Q: For C[C@]12CC[C@@H]3c4ccc(O)cc4CC[C@H]3[C@H]1[C@@H](O)[C@@H](O)[C@H]2O, which parasite growth remaining, % of DMSO control (lower = more inhibition) is on record?
A: Its parasite growth remaining, % of DMSO control (lower = more inhibition) is 9.25%.

Q: Which parasite growth remaining, % of DMSO control (lower = more inhibition) does the source give for CC(C)C[C@@H](N)[C@H](O)C(=O)N[C@H](C(=O)N[C@H](C(=O)N[C@@H](CC(=O)O)C(=O)O)C(C)C)C(C)C here?
A: Its parasite growth remaining, % of DMSO control (lower = more inhibition) is 99.5%.

Q: Which parasite growth remaining, % of DMSO control (lower = more inhibition) does the source give for C#CCN(C)CC1=Cc2ccccc2Oc2ccccc21 here?
A: Its parasite growth remaining, % of DMSO control (lower = more inhibition) is 76.6%.

Q: Which parasite growth remaining, % of DMSO control (lower = more inhibition) does the source give for Cc1ccc(S(=O)(=O)Nc2nc3ccccc3nc2Nc2ccc3nsnc3c2)cc1 here?
A: Its parasite growth remaining, % of DMSO control (lower = more inhibition) is 88% [at 9.64 µM].

Q: Which parasite growth remaining, % of DMSO control (lower = more inhibition) does the source give for COC(=O)Nc1ccc(-c2nc(N3CCOCC3)c3cnn(C4CCN(C(=O)OC)CC4)c3n2)cc1 here?
A: The parasite growth remaining, % of DMSO control (lower = more inhibition) was 14.3%.

Q: For NC1(C(=O)N[C@@H](CCO)c2ccc(Cl)cc2)CCN(c2ncnc3[nH]ccc23)CC1, which parasite growth remaining, % of DMSO control (lower = more inhibition) is on record?
A: Its parasite growth remaining, % of DMSO control (lower = more inhibition) is 85.9%.

Q: Which parasite growth remaining, % of DMSO control (lower = more inhibition) does the source give for OC[C@H]1O[C@@H](O[C@H]2[C@@H](O)[C@@](O)(CO)O[C@@H]2CO)[C@H](O)[C@@H](O)[C@@H]1O here?
A: Its parasite growth remaining, % of DMSO control (lower = more inhibition) is 72.5%.

Q: With Cc1ccccc1C(=O)c1ccc(Nc2ccc(Br)cc2N)cc1Cl as the compound, how does the parasite growth remaining, % of DMSO control (lower = more inhibition) read?
A: Its parasite growth remaining, % of DMSO control (lower = more inhibition) is 44.1%.

Q: Which parasite growth remaining, % of DMSO control (lower = more inhibition) does the source give for Nc1ccc(-c2ccc3ncc4ccc(=O)n(-c5cccc(C(F)(F)F)c5)c4c3c2)cn1 here?
A: The parasite growth remaining, % of DMSO control (lower = more inhibition) was 5.9%.

Q: Which parasite growth remaining, % of DMSO control (lower = more inhibition) does the source give for CCCC1OC2C[C@@H]3[C@H]4CCC5=CC(=O)C=C[C@]5(C)[C@H]4C(O)C[C@]3(C)[C@]2(C(=O)CO)O1 (stereo not given in full) here?
A: Its parasite growth remaining, % of DMSO control (lower = more inhibition) is 20.2%.

Q: Which parasite growth remaining, % of DMSO control (lower = more inhibition) does the source give for NC(=O)c1nnn(Cc2cc(Cl)c(C(=O)c3ccc(Cl)cc3)c(Cl)c2)c1N here?
A: Its parasite growth remaining, % of DMSO control (lower = more inhibition) is 33.4%.

Q: For CCCCCCCCCCCCCC(=O)N[C@H](CO)[C@H](O)c1ccc([N+](=O)[O-])cc1, which parasite growth remaining, % of DMSO control (lower = more inhibition) is on record?
A: The parasite growth remaining, % of DMSO control (lower = more inhibition) was 85.8%.

Q: Which parasite growth remaining, % of DMSO control (lower = more inhibition) does the source give for CC[C@H]1OC(=O)[C@H](C)[C@@H](O[C@H]2C[C@@](C)(OC)[C@@H](O)[C@H](C)O2)[C@H](C)[C@@H](O[C@@H]2O[C@H](C)C[C@H](N(C)C)[C@H]2O)[C@](C)(O)C[C@H](C)C(=NOCOCCOC)[C@H](C)[C@@H](O)[C@]1(C)O here?
A: Its parasite growth remaining, % of DMSO control (lower = more inhibition) is 62.4%.

Q: With CC[C@H](NC(=O)[C@H](C)NC)C(=O)N1C[C@@H](O)C[C@H]1Cc1c(-c2[nH]c3cc(F)ccc3c2C[C@H]2C[C@H](O)CN2C(=O)[C@H](CC)NC(=O)[C@H](C)NC)[nH]c2cc(F)ccc12 as the compound, how does the parasite growth remaining, % of DMSO control (lower = more inhibition) read?
A: The parasite growth remaining, % of DMSO control (lower = more inhibition) was 8.23%.

Q: With Cn1c(=O)c(-c2c(Cl)cccc2Cl)cc2cnc(Nc3cccc(C(=O)O)c3)nc21 as the compound, how does the parasite growth remaining, % of DMSO control (lower = more inhibition) read?
A: The parasite growth remaining, % of DMSO control (lower = more inhibition) was 13.6%.

Q: For CN1C(=O)C[C@H](C(=O)N[C@@H](Cc2cnc[nH]2)C(=O)N2CCC[C@@H]2C(N)=O)NC1=O, which parasite growth remaining, % of DMSO control (lower = more inhibition) is on record?
A: Its parasite growth remaining, % of DMSO control (lower = more inhibition) is 33.3%.

Q: Which parasite growth remaining, % of DMSO control (lower = more inhibition) does the source give for O=C(O)C1=CC(O)C(O)[C@H](O)C1 (stereo not given in full) here?
A: Its parasite growth remaining, % of DMSO control (lower = more inhibition) is 55.1%.

Q: For CC[C@H](C=C[C@@H](C)[C@H]1CC[C@H]2[C@@H]3CC=C4C[C@@H](O)CC[C@]4(C)[C@@H]3CC[C@]12C)C(C)C, which parasite growth remaining, % of DMSO control (lower = more inhibition) is on record?
A: Its parasite growth remaining, % of DMSO control (lower = more inhibition) is 104% [at 9.64 µM].

Q: For CCCCCOC(=O)Nc1nc(=O)n([C@@H]2O[C@H](C)[C@@H](O)C2O)cc1F (stereo not given in full), which parasite growth remaining, % of DMSO control (lower = more inhibition) is on record?
A: Its parasite growth remaining, % of DMSO control (lower = more inhibition) is 102%.

Q: With CC(=O)OCC(=O)[C@@]12OC(C)(C)O[C@H]1C[C@H]1[C@@H]3C[C@H](F)C4=CC(=O)C=C[C@]4(C)[C@@]3(F)[C@@H](O)C[C@@]12C as the compound, how does the parasite growth remaining, % of DMSO control (lower = more inhibition) read?
A: Its parasite growth remaining, % of DMSO control (lower = more inhibition) is 82.3%.

Q: For Cc1ccc(C(=O)N(CCCN)[C@@H](c2nc3cc(Cl)ccc3c(=O)n2Cc2ccccc2)C(C)C)cc1, which parasite growth remaining, % of DMSO control (lower = more inhibition) is on record?
A: Its parasite growth remaining, % of DMSO control (lower = more inhibition) is 7.03%.

Q: For O=C(c1ccc(C(=O)N2CCC(N3CCCC3)CC2)c(Nc2ccccc2)c1)N1CCC(N2CCCC2)CC1, which parasite growth remaining, % of DMSO control (lower = more inhibition) is on record?
A: The parasite growth remaining, % of DMSO control (lower = more inhibition) was 66.3%.

Q: With Nc1[nH]nc2nnc(-c3c(-c4ccccc4)nn4ccccc34)cc12 as the compound, how does the parasite growth remaining, % of DMSO control (lower = more inhibition) read?
A: The parasite growth remaining, % of DMSO control (lower = more inhibition) was 97%.

Q: Which parasite growth remaining, % of DMSO control (lower = more inhibition) does the source give for CC1=C(CC(=O)O)c2cc(F)ccc2C1=Cc1ccc(S(C)=O)cc1 (stereo not given) here?
A: Its parasite growth remaining, % of DMSO control (lower = more inhibition) is 91.5%.

Q: For CNC(=O)c1ccc2c(C(=Nc3cccc(CN(C)C)c3)c3ccccc3)c(O)[nH]c2c1, which parasite growth remaining, % of DMSO control (lower = more inhibition) is on record?
A: The parasite growth remaining, % of DMSO control (lower = more inhibition) was 18.6%.

Q: For O=C(CC12CC3CC(CC(C3)C1)C2)Nc1cccc2nc(NCCNCCO)ccc12, which parasite growth remaining, % of DMSO control (lower = more inhibition) is on record?
A: Its parasite growth remaining, % of DMSO control (lower = more inhibition) is 13.2%.

Q: For Fc1ccc(C(c2ccc(F)cc2)N2CCN(CC=Cc3ccccc3)CC2)cc1, which parasite growth remaining, % of DMSO control (lower = more inhibition) is on record?
A: Its parasite growth remaining, % of DMSO control (lower = more inhibition) is 14.4%.

Q: Which parasite growth remaining, % of DMSO control (lower = more inhibition) does the source give for COc1cccc(OC)c1-c1cc(C(=O)NC2(C(=O)O)C3CC4CC(C3)CC2C4)nn1-c1ccnc2cc(Cl)ccc12 (stereo not given) here?
A: The parasite growth remaining, % of DMSO control (lower = more inhibition) was 33.7%.

Q: Which parasite growth remaining, % of DMSO control (lower = more inhibition) does the source give for CO[C@H]1/C=C\O[C@@]2(C)Oc3c(C)c(O)c4c(O)c(c5c(nc6cc(C)ccn65)c4c3C2=O)NC(=O)C(C)=CC=C[C@H](C)[C@H](O)[C@@H](C)[C@@H](O)[C@@H](C)[C@H](OC(C)=O)[C@H]1C here?
A: The parasite growth remaining, % of DMSO control (lower = more inhibition) was 31.8%.

Q: With CCN1CCC(n2cc(CNc3cc(Cl)c4ncc(C#N)c(Nc5ccc(F)c(Cl)c5)c4c3)nn2)CC1 as the compound, how does the parasite growth remaining, % of DMSO control (lower = more inhibition) read?
A: The parasite growth remaining, % of DMSO control (lower = more inhibition) was 12.5%.

Q: Which parasite growth remaining, % of DMSO control (lower = more inhibition) does the source give for COc1cc(Cl)cn2c(-c3cccc(NC4CNC4)n3)cnc12 here?
A: The parasite growth remaining, % of DMSO control (lower = more inhibition) was 27.3%.

Q: With CN(C)CCN(C)C(=O)c1ccc(NC(=O)Nc2ccc(-c3nc(N4CCOCC4)c4ccn(CC(F)(F)F)c4n3)cc2)cc1 as the compound, how does the parasite growth remaining, % of DMSO control (lower = more inhibition) read?
A: The parasite growth remaining, % of DMSO control (lower = more inhibition) was 8.31%.

Q: For CC(C)[C@H](O)C(=O)N[C@@H](C)C(=O)N[C@@H]1C(=O)N(C)CCc2ccccc21, which parasite growth remaining, % of DMSO control (lower = more inhibition) is on record?
A: The parasite growth remaining, % of DMSO control (lower = more inhibition) was 14.9%.

Q: Which parasite growth remaining, % of DMSO control (lower = more inhibition) does the source give for CC(C)c1onc(-c2c(Cl)cccc2Cl)c1COc1ccc(C=Cc2cccc(C(=O)O)c2)c(Cl)c1 here?
A: Its parasite growth remaining, % of DMSO control (lower = more inhibition) is 94.1%.

Q: Which parasite growth remaining, % of DMSO control (lower = more inhibition) does the source give for CCCCC(C)(C)[C@H](O)C=C[C@H]1[C@H](O)CC(=O)[C@H]1CC=CCCCC(=O)O here?
A: Its parasite growth remaining, % of DMSO control (lower = more inhibition) is 135%.

Q: With O=C(CCCN1CCN(c2ccc(F)cc2)CC1)NC1c2ccccc2CSc2ccccc21 (stereo not given) as the compound, how does the parasite growth remaining, % of DMSO control (lower = more inhibition) read?
A: The parasite growth remaining, % of DMSO control (lower = more inhibition) was 98.7%.

Q: For CCC[C@H](Nc1nc(-c2ccc(NC(=O)NCC)c(OC)c2)ncc1C)c1cccnc1, which parasite growth remaining, % of DMSO control (lower = more inhibition) is on record?
A: The parasite growth remaining, % of DMSO control (lower = more inhibition) was 7.78%.

— PubChem BioAssay (NCATS)
